Data taken from PubChem BioAssay.
Where “and” joins values, the source holds several entries; their conditions need not be identical. Identical values can stand only once. Records with an inconclusive call do not appear. Calls of active or inactive are those of the source. Unless noted, no cut-off is given here; in the data, nearly all actives have AC50 up to about 26 µM.

What was measured:
[1] = viability loss in pontine glioma line – cell-based, SU-DIPG-XXV, MIPE5.0, CellTiter-Glo, qHTS, dose response (AID 1347065); conditions: CellTiter-Glo ATP luminescence;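 note: cells exposed to compound for 48 hours before ATP readout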
[2] = growth inhibition of DIPG cells – cell-based, MIPE4.0 library, CellTiter-Glo luminescence, qHTS (AID 1347066; cut-off not given, nearly all actives have AC50 up to about 30 µM;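 note: cells exposed to compound for 48 hours before readout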); conditions: SU-DIPG-VI viability, CellTiter-Glo ATP luminescence
[3] = JHH-DIPG-1 glioma cell viability, MIPE5.0 library, CellTiter-Glo luminescence, qHTS (AID 1347067); conditions: JHH-DIPG-1 glioma viability, CellTiter-Glo ATP luminescence;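 note: cells exposed to compound for 48 hours before readout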
[4] = growth inhibition of DIPG cells – cell-based, MIPE5.0 library, qHTS (AID 1347068; cut-off not given, nearly all actives have IC50 up to about 30 µM;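 for IC50: cells exposed to compound for 48 hours before viability readout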); conditions: SU-DIPG-XXV viability
[5] = viability loss with induced miR-34 in A549 – imaging, A549 dox-inducible miR-34, nuclei and caspase counts, primary screen (AID 1347080;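 active = compounds whose cell count with miR-34 switched on is under 0.7 times the count with it off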); conditions: A549 miR-34 inducible, Hoechst nuclei count, 48 h
[6] = MELAS cybrid and Rieske KO viability enhancers – cell-based, MELAS cybrids, Rieske KO mouse fibroblasts, CellTiter-Glo, primary screen (AID 1508586;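 active = mean z-score across replicates of 1.96 or higher in either the MELAS or the Rieske mutant cell line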;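 note: z relative to plate mean and SD of compound and empty wells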); conditions: low glucose
[7] = molecular target: NAD(+) hydrolase SARM1 (Homo sapiens) (UniProt Q6SZW1); experiment: blocking NAD cleavage by SARM1 SAM-TIR – cell lysate, NAD-Glo luminescence (AID 1508614;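 active = compound whose remaining NAD level is above about 45 nM, limit read from the data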;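 note: higher remaining NAD means stronger inhibition of SARM1 NADase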); conditions: SAM-TIR HEK293T lysate NADase, at 1 µM, stronger effect = higher value
Sequence of NAD(+) hydrolase SARM1 (Homo sapiens) (Q6SZW1 whole entry, looked up, the tested form may be a part): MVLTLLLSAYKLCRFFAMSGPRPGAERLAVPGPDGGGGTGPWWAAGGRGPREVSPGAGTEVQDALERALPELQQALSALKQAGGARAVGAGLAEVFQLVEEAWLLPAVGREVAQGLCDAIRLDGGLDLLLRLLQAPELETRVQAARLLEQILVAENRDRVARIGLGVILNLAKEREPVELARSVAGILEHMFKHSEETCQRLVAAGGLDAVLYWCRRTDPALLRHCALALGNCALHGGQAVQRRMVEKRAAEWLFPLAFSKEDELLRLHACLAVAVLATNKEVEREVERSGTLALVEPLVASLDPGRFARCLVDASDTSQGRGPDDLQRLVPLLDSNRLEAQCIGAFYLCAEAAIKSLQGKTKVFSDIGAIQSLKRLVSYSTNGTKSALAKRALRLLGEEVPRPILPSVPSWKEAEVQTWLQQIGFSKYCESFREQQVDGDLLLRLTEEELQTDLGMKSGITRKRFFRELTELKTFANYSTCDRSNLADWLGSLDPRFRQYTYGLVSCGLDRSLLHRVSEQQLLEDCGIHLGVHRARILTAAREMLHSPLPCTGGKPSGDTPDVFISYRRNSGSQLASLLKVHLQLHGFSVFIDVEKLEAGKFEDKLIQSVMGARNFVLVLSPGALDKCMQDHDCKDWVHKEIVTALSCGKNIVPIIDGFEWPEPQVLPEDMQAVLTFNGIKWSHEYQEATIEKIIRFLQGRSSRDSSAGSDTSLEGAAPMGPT

[8] = molecular target: Mitogen-activated protein kinase 7 (Homo sapiens) (UniProt Q13164); experiment: Gal4-ERK5 driven luciferase induction – cell-based, HTS, primary screen (AID 1508626;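 active = luciferase signal above three times the same-plate solvent-only control wells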;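 note: luciferase driven by Gal4-ERK5 fusion binding five Gal4 sites before minimal TATA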); conditions: HeLa Gal4-ERK5 transactivation, 18 h, at 5 µM, stronger effect = higher value
Sequence of Mitogen-activated protein kinase 7 (Homo sapiens) (Q13164 whole entry, looked up, the tested form may be a part): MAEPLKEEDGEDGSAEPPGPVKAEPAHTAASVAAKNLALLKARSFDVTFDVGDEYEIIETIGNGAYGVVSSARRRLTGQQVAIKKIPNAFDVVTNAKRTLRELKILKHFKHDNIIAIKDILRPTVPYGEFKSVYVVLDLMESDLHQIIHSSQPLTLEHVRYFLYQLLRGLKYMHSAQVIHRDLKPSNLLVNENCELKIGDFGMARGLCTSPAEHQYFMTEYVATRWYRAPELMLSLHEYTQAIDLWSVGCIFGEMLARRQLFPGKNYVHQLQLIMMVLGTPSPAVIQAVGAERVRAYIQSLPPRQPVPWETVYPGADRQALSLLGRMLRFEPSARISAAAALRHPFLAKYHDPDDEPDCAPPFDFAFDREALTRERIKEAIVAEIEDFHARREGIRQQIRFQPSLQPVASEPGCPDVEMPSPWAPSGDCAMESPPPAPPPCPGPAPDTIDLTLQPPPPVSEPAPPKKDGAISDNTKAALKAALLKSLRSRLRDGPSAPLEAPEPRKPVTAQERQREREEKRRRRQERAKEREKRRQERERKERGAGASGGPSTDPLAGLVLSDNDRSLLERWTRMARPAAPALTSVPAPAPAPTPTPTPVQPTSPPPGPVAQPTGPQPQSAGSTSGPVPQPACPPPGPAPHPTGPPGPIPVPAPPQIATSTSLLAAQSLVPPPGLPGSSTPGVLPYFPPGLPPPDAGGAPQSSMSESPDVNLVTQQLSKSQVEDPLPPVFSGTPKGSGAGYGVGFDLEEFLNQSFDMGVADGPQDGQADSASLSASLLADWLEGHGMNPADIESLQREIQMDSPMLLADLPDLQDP

[9] = stronger effect = lower value, cell number ratio, induced over uninduced
[10] = measured here: relative caspase fold change +Dox/-Dox
[11] = measured here: total cells with miR-34 induction, stronger effect = lower value
[12] = measured here: total cells without miR-34 induction
[13] = MELAS cybrid survival, CellTiter-Glo 48 h, stronger effect = higher value
[14] = Rieske KO mouse fibroblast survival, CellTiter-Glo 72 h

SMILES | AC50 [1] | AC50 [2] | AC50 [3] | IC50 [4] | fold change [5, 9] | fold change [5, 10] | cell count [5, 11] | cell count [5, 12] | z-score [6, 13] | z-score [6, 14] | outcome [1] | outcome [2] | outcome [3] | outcome [4] | remaining NAD [7] | luciferase signal [8]
CCCCN(CCCC)CCC(O)c1cc2c(Cl)cc(Cl)cc2c2cc(C(F)(F)F)ccc12 (centres undefined) | 23.5 µM (active) | 23.5 µM (active) | 16.6 µM (active) | 20.9 µM (active) | 0.972 (inactive) | 0.81 | 8330 | 8580 | -1.05 (inactive) | -0.678 | – | – | – | – | – | –
Cc1cc2cc3c(C)cc(=O)oc3c(C)c2o1 | – | – | – | – | 0.952 (inactive) and 0.881 (inactive) | 1.2 and 2.5 | 9030 and 10900 | 9480 and 12400 | -0.707 (inactive) | -0.528 | inactive | inactive | inactive | inactive | 10 nM (inactive) | 104 AU (inactive)
Cn1c(=O)c2c(ncn2CC(O)CO)n(C)c1=O (centres undefined) | – | – | – | – | 0.891 (inactive) and 0.954 (inactive) and 0.903 (inactive) | 1.59 and 0.805 and 1.72 | 9080 and 7480 and 11300 | 10200 and 7830 and 12600 | -0.421 (inactive) and 0.782 (inactive) | 0.428 and -0.0518 | inactive | inactive | inactive | inactive | 10 nM (inactive) | 20 AU (inactive)
